Compound activity as filed in PubChem BioAssay.
A350 autofl: qHTS Assay for Spectroscopic Profiling in A350 Spectral Region; Compound autofluorescence, 340/450 nm, Alexa 350 dye-equivalents; stronger effect = higher value; max dye-equivalent concentration, M; actives 11% (n = 59,000); in the data active = max dye-equivalent concentration above about 10 nM; inconclusive = mostly about 1.1 nM to 9.6 nM
AID923: qHTS Assay for Allosteric/Competitive Inhibitors of Caspase-1: Spectroscopic Profiling in AFC Spectral Region | compound fluorescence, AFC spectral region (405/520 nm) | Potency, µM (top dose mostly 57.5 µM), without a hit: top-dose fluorescence increase, actives largely listed as activators | actives 1.1% (n = 75,000) | AID 923, 2007; also: potency is read from the fitted curve at half-maximal effect; 0% is about no effect
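Titrations up to 57 uM read every 20 sec for 3 min (405/520 nm) with 50 nM caspase 1 and 5 uM Ac-WEHD-AFC, pH 7.5 HEPES buffer. Fluorescence-vs-time intercept gave baseline, scaled against on-plate AFC standard.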
HSD17B inh: qHTS Assay for Inhibitors of HSD17B4, hydroxysteroid (17-beta) dehydrogenase 4; 3-hydroxyacyl-CoA dehydrogenase type-2 (Homo sapiens), Q99714; recombinant HSD17B10, NADH fluorescence kinetic; Potency, µM (highest dose often 57.1 µM), inactives show at the top dose activity change, negative = inhibition, hits mostly inhibitors; actives 7.6% (n = 75,000); AID 893, 2007;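 also: the protocol describes HADH2 (HSD17B10) and not the HSD17B4 of the title; potency is read from the fitted curve at half-maximal effect; % is scaled to controls: 0 for no effect and ±100 for the full control effect; nearly all actives have a fitted effect of over 70% in size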
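Enzyme plus compound, 15 min room temperature; substrate mix added (NAD+ 1 mM, beta-hydroxybutyryl-CoA 90 uM final); plates read kinetically for NADH fluorescence. HADH2 was His-tagged, E. coli-derived, 20 nM.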
HADH2 inhib: qHTS Assay for Inhibitors of HADH2 (Hydroxyacyl-Coenzyme A Dehydrogenase, Type II). 3-hydroxyacyl-CoA dehydrogenase type-2 (Homo sapiens), Q99714. recombinant HADH2, NADH fluorescence, beta-hydroxybutyryl-CoA. Potency, µM (doses to about 57.1 µM), for the others: top-dose activity change, negative = inhibition, actives largely listed as inhibitors. actives 3.4% (n = 73,000); also: potency is read from the fitted curve at half-maximal effect; % is scaled to controls: 0 for no effect and ±100 for the full control effect; nearly all actives have a fitted effect of over 60% in size
Target sequence (Q99714 whole entry, looked up, one chain of several): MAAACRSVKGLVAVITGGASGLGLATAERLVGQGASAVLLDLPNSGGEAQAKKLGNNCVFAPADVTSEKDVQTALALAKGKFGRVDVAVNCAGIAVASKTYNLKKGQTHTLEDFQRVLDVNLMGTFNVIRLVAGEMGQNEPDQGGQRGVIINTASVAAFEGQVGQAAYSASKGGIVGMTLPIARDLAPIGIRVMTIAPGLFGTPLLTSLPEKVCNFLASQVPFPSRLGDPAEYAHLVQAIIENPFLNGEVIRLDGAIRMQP
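Read-out: 360 nm excitation, 450 nm emission, kinetic over 4 min. Conditions: His-tagged human HADH2 20 nM, pH 9.0 Tris with Tween-20, 1 mM NAD+, 90 uM beta-hydroxybutyryl-CoA.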
4MU fluor: qHTS Assay for Spectroscopic Profiling in 4-MU Spectral Region; compound autofluorescence, 340/450 nm, 4-MU equivalents; stronger effect = higher value; max dye-equivalent concentration, M; actives 11% (n = 59,000); AID 589, 2007; in the data active = max dye-equivalent concentration above about 10 nM; inconclusive = mostly about 1.1 nM to 9.6 nM
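Intrinsic fluorescence at 340/450 nm (ex/em) was read after 15 min at room temperature in pH 8.0, 100 mM Tris. Each compound concentration expressed as 4-MU-equivalent concentration from a six-point 4-MU standard series on each plate.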
CRE Fsk mod: Cell signaling CRE-BLA (Fsk stim); Potency, µM (doses to about 38.2 µM), inactives show top-dose activity change, negative = inhibition, usual class: activators; CHO CRE-bla reporter (cAMP response element driving beta-lactamase), forskolin EC10, beta-lactamase ratio; actives 2.5% (n = 71,000); active = well fitted activation curve with a large enough effect in the signal ratio, with a control signal flat, not every such curve was filed as active; inconclusive = small, poorly fitted or top-dose-only effect, or effect the other way, or a change in a side signal; the % refers to the signal ratio; also: potency is read from the fitted curve at half-maximal effect; % of control where 0% means no effect
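qHTS titration format; CRE-bla CHO reporter; stimulus EC10 NKH 477, a water-soluble forskolin. Read: CCF4 460/530 nm ratio. Potency expressed as AC50 for activators or inhibitors.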
Numbers without * were called inactive; i = inactive; ? = inconclusive; . = not tested or not shown; ! = a repeat was not active; [ ] = dose if it differs, or a comment. Only some compounds are listed: those with a hit (about 14% of all), similar ones and a draw of the others. Unless noted, calls follow the shape of the dose curve; as a rule, active = well fitted curve in the direction sought with a large enough effect; inconclusive = small, poorly fitted or top-dose-only effect, or another doubt; inactive = no such curve, though single readings can be large; an effect the other way counts as inactive or inconclusive.

SMILES	A350 autofl	AID923	HSD17B inh	HADH2 inhib	4MU fluor	CRE Fsk mod
N[C@H](Cn1ccc(=O)n(Cc2ccccc2C(=O)O)c1=O)C(=O)O	.	-1%	-5%	-5%	.	-2%
COc1ccc2ccccc2c1C1CC(=O)N2CN(C)CSC2=C1C#N (configuration not stated)	?	0%	13µM*	?	?	?
O=C1C(C=NCc2cccnc2)=C(O)c2ccccc21	.	2%	-4%	-9%[11.4 µM]	.	-7%[7.6 µM]
CCOCCn1c(CN2CCC(C)CC2)nc2c1c(=O)n(C)c(=O)n2C	.	10%	13µM*	?	.	?
CCc1ccc2[nH]c(=O)c(C(c3nnnn3CCOC)N3CCN(c4ccccc4F)CC3)cc2c1 (configuration not stated)	1.2e-08M*	2%	-20%	-13%	?	-20%
Cn1c(SCC(=O)c2ccc(F)cc2)nnc1-c1cnccn1	i	1%	-8%	-2%	i	-4%
N#C/C(C(=O)Oc1ccccc1)=C1\C=CC=CN1	1.9e-08M*	0%	272%	244%	1.5e-08M*	-2%
c1ccc(CNc2ccnc(-c3ccoc3)n2)cc1	i	5%	-6%	9%	i	-12%
CCCc1cc(C(=O)Nc2sc(C)c(C)c2C(=O)OCC)no1	.	-1%	32µM*	?	.	2µM*
N#Cc1cn(-c2ccccc2)nc1-c1ccc2c(c1)OCCO2	i	0%	20µM*	3%	i	12%
CN(C)CCNc1oc(-c2ccccc2F)nc1C#N	.	1%	32µM*	?	.	1%
CN(C)CCSCCO	i	3%[11.5 µM]	4%[11.4 µM]	-3%[11.4 µM]	i	3%[7.6 µM]
N=C1C(c2nc3ccccc3c(=O)[nH]2)=C(O)CN1CCc1ccccc1	.	-1%	32µM*	-26%	.	?
O=C(Nc1cccc2cccnc12)c1cccnc1	i	2%	4%	7%	i	?
CC(=O)Nc1ccc(-c2nc3ccc(Cl)cc3[nH]2)cc1	.	-2%	20µM*	.	.	.
CCCCN1Cc2cc(C(=O)c3cc(F)ccc3O)cnc2NC1=O	1.5e-08M*	3%	?	3%	1.4e-08M*	-23%
CC[C@@]1(O)CC2CN(CCc3c([nH]c4ccccc34)[C@](C(=O)OC)(c3cc4c(cc3OC)N(C)C3[C@@](O)(C(=O)OC)C(OC(C)=O)[C@]5(CC)C=CCN6CC[C@@]43C65)C2)C1 (some centres not stated)	.	2%	-3%	.	.	.
CN(C(=O)c1ccno1)c1nnc(-c2ccccn2)s1	1.6e-08M*	0%	25µM*	25µM*	1.1e-08M*	0%
O=C(Nc1ccccc1Cl)c1ccc(S(=O)(=O)N2CCOCC2)cc1	.	0%	8%	5%	.	-7%
NCCNc1ncnc2ccc(Cl)cc12	i	-2%[11.5 µM]	-3%[11.4 µM]	-9%[11.4 µM]	i	6%[7.6 µM]
CC1CC[C@@]23CCC4(C)[C@@]5(C)CCC6C(C)(C)C(=O)CC[C@@]6(C)C5C=C[C@@]4(OC2=O)C3C1C (some centres not stated)	.	0%	7%	.	.	.
CCCN(CCC)CCCNC(=O)c1cn(CCOC)c(=O)c2c1c1ccccc1n2C	4.6e-07M*	-1%	4µM*	37%	4.4e-07M*	7%
COc1ccc(CCNC(=O)CCn2c(=O)[nH]c3cc(OC)c(OC)cc3c2=O)cc1OC	?	2%	?	6%	i	-6%
COC(=O)NC(CC(C)=O)c1ccc(F)cc1 (configuration not stated)	.	6%[11.5 µM]	1%[11.4 µM]	-3%[11.4 µM]	.	.
CCCC[C@@H]1C[C@H]1C(NC(=O)Cc1ccccc1)c1ccc(-c2ccccc2)cc1 (some centres not stated)	.	0%	3%	7%	.	15%
Cc1noc(C)c1-c1cc(NCc2ccccc2)ncn1	i	2%	8%	1%	i	9%
C[C@@](N)(Cc1ccc(O)c(O)c1)C(=O)O	?	-1%	?	0.1µM*	?	-4%[17.1 µM]
COc1ccc2cc(C(c3nnnn3Cc3ccccc3)N3CCCCCC3)c(=O)[nH]c2c1 (configuration not stated)	3.8e-06M*	18%	-6%	9%	4.7e-06M*	9%
